# Measured values from the supplement of paper PMC10849652.
# Of roughly 7,900 targets only a part is listed; those with a hit were picked by preference. About 0.6% of all pairs of compound and target were hits. Values without a mark were called inactive.
# Columns and labels:
# Experiment in all cases: log2 fold change, soluble protein after heating vs DMSO (PISA); higher = thermal stabilisation; K562 cells, 10 uM, 30 min; active = over 0.2 and 3.5 SD of the protein, either way, in both replicates (recomputed)
# [1] = compound: CS(=O)(=O)c1ccc(-c2cnc(N)c(C(=O)Nc3ccccc3)n2)cc1
# Procedure, shortened: (§1)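 Quantification of soluble protein used TMTpro 16plex LC-MS/MS, with channel sums equalised. Samples were the supernatant after 21,000xg for 90 min of pooled aliquots from K562 cells (2×10^6 cells/mL) treated with 10 μM compound for 30 min, heated for 3 min over 48°C-58°C, and extracted in PBS with 0.5% NP-40 at 4°C. Values, from duplicates, describe thermal stability against control samples on a log2 fold-change scale.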
# crizotinib = compound: C[C@@H](Oc1cc(-c2cnn(C3CCNCC3)c2)cnc1N)c1c(Cl)ccc(F)c1Cl [crizotinib]
# Procedure, shortened: as §1
# [2] = compound: C[C@@H]1COCCN1C2=NC(=NC(=C2)C3(CC3)S(=O)(=O)C)C4=C5C=CNC5=CC=C4
# Procedure, shortened: as §1
# [3] = compound: C[C@H](C1=CC=C(C=C1)C(=O)NC2=C3C=CNC3=NC=C2)N
# Procedure, shortened: as §1
# duvelisib = compound: C[C@H](Nc1ncnc2nc[nH]c12)c1cc2cccc(Cl)c2c(=O)n1-c1ccccc1 [duvelisib]
# Procedure, shortened: as §1
# gandotinib = compound: Cc1cc(Nc2cc(CN3CCOCC3)c3nc(C)c(Cc4ccc(Cl)cc4F)n3n2)n[nH]1 [gandotinib]
# Procedure, shortened: as §1
# tozasertib = compound: Cc1cc(Nc2cc(N3CCN(C)CC3)nc(Sc3ccc(NC(=O)C4CC4)cc3)n2)n[nH]1 [tozasertib]
# Procedure, shortened: as §1
# [4] = compound: Cc1cc(SCc2sc(-c3ccc(C(F)(F)F)cc3)nc2C)ccc1OCC(=O)O
# Procedure, shortened: as §1
# doramapimod = compound: Cc1ccc(-n2nc(C(C)(C)C)cc2NC(=O)Nc2ccc(OCCN3CCOCC3)c3ccccc23)cc1 [doramapimod]
# Procedure, shortened: as §1
# ispinesib = compound: Cc1ccc(C(=O)N(CCCN)[C@@H](c2nc3cc(Cl)ccc3c(=O)n2Cc2ccccc2)C(C)C)cc1 [ispinesib]
# Procedure, shortened: as §1
# Sequence of UniProt P0CG38 (P0CG38 whole entry, looked up): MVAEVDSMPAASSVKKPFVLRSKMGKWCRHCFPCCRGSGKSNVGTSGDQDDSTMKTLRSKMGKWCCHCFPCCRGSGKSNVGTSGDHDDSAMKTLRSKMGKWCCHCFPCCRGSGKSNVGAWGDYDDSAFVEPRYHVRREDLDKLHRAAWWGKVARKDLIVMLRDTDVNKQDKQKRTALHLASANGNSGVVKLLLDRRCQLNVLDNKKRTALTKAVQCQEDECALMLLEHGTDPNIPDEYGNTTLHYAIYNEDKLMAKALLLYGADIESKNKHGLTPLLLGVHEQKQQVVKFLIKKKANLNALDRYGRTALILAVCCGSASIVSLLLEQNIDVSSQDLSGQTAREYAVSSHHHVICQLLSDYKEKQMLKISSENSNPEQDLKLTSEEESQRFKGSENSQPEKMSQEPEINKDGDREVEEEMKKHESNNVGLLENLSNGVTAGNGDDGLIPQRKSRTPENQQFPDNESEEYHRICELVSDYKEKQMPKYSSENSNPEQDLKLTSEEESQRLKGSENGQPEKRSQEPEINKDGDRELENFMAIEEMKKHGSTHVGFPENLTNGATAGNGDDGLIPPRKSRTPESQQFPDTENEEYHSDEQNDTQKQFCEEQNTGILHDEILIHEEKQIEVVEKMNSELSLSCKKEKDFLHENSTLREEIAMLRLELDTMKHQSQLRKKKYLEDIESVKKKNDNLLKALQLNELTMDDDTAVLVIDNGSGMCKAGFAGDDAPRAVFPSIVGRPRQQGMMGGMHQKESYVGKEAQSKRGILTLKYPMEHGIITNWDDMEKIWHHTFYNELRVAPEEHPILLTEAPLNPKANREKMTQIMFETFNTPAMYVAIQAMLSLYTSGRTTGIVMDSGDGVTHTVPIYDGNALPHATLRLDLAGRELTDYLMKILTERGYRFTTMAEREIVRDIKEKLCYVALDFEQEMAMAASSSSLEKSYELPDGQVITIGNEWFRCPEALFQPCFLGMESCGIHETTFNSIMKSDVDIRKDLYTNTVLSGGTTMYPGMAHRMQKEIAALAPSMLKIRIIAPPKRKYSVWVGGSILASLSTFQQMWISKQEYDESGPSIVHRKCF
# Sequence of UniProt P17980 (P17980 whole entry, looked up): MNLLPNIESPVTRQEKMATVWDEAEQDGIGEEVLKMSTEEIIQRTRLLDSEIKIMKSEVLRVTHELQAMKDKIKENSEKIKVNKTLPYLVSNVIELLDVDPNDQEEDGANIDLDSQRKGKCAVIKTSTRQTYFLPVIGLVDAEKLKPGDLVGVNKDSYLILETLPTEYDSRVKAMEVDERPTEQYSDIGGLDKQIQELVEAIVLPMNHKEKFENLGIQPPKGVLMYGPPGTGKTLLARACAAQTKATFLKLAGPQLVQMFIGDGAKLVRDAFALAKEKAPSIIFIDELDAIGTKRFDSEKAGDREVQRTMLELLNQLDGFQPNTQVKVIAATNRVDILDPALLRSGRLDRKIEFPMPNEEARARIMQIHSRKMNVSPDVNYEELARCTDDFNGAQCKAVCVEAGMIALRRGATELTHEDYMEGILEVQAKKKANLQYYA
# Sequence of UniProt Q15121 (Q15121 whole entry, looked up): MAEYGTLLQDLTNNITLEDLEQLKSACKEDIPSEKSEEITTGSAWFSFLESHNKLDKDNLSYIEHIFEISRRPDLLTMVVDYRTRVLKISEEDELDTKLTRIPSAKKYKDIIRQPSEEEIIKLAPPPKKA
# Sequence of UniProt Q9NR22 (Q9NR22 whole entry, looked up): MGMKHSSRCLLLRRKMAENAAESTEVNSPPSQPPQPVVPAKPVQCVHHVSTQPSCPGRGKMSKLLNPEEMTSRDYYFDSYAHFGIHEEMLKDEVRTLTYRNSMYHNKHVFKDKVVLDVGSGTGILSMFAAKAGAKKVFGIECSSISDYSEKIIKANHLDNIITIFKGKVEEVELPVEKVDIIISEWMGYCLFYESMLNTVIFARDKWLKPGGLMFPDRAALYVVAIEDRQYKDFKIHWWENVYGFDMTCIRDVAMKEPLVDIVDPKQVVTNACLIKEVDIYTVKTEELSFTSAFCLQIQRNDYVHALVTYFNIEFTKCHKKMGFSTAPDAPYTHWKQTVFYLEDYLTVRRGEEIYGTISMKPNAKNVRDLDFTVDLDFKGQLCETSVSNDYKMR
# Sequence of UniProt P15735 (P15735 whole entry, looked up): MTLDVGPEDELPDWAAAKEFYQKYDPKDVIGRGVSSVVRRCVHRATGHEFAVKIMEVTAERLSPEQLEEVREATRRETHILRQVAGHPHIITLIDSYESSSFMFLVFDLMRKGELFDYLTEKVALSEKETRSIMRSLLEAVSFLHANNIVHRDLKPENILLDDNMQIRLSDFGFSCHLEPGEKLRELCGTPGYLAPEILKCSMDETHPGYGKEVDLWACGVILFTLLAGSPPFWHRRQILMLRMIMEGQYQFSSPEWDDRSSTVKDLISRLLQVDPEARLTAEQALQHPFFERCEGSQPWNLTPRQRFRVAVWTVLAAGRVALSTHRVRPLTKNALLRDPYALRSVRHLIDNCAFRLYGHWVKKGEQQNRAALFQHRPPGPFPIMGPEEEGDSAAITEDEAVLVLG
# Sequence of UniProt Q8WUM4 (Q8WUM4 whole entry, looked up): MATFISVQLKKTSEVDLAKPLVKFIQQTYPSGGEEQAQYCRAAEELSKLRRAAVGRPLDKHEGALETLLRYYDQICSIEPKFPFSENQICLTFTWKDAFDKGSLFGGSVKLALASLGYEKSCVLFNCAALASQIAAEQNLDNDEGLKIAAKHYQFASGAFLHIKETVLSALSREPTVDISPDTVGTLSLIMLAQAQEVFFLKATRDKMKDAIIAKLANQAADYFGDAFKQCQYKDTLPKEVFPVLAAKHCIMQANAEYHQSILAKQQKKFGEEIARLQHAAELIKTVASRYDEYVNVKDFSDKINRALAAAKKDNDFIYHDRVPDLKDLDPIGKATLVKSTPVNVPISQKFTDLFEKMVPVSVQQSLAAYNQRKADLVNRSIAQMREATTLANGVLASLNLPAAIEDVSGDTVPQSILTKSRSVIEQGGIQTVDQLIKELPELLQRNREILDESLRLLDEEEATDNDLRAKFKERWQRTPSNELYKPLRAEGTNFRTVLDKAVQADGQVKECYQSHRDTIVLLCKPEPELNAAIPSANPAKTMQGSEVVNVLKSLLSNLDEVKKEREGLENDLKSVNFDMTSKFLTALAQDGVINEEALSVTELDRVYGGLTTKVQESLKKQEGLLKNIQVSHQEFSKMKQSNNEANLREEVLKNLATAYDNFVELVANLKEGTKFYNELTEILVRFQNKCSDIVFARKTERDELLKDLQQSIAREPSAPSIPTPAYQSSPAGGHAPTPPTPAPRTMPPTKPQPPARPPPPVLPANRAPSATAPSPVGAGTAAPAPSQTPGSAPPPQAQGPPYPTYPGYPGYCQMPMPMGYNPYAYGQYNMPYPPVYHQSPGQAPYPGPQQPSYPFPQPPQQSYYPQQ
# Sequence of UniProt Q9UMR5 (Q9UMR5 whole entry, looked up): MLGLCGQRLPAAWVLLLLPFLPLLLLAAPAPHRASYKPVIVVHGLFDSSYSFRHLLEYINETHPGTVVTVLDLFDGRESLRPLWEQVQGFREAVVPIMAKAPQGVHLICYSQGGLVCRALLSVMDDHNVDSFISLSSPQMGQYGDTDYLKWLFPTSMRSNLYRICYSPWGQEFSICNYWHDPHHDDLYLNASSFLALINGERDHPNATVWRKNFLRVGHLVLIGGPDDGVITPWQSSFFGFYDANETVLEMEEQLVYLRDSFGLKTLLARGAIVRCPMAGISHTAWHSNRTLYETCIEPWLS
# Sequence of UniProt Q14671 (Q14671 whole entry, looked up): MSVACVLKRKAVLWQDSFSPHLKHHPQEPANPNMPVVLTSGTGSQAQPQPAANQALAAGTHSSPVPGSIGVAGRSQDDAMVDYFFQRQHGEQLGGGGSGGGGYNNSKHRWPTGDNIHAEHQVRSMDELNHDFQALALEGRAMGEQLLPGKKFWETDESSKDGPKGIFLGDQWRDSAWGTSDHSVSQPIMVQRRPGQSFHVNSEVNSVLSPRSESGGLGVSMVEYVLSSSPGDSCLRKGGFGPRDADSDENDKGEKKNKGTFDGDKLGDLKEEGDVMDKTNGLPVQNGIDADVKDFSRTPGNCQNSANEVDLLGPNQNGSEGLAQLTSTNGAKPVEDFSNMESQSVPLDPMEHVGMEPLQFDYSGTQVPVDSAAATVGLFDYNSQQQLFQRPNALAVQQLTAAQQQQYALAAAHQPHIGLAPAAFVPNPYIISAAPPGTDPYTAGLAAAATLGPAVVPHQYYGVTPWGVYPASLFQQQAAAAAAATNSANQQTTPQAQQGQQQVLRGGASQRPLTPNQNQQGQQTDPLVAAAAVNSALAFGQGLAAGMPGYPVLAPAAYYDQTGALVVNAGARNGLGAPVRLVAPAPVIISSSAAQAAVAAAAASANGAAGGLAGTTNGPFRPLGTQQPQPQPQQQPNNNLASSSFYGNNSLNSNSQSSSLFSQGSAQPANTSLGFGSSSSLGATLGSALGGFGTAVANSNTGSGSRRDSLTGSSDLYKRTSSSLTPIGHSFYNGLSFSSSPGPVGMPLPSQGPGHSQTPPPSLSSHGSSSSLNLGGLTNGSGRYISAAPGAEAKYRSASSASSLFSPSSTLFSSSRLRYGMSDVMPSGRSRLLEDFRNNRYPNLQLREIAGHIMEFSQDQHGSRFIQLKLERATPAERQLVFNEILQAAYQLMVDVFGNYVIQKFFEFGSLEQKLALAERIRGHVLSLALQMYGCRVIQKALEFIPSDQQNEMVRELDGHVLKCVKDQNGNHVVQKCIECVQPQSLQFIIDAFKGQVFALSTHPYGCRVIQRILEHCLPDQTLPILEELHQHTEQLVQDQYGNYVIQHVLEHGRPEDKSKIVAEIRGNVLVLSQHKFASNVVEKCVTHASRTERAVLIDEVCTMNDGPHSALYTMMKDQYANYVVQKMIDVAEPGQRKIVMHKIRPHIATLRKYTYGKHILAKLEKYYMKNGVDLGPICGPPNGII
# Sequence of UniProt O43924 (O43924 whole entry, looked up): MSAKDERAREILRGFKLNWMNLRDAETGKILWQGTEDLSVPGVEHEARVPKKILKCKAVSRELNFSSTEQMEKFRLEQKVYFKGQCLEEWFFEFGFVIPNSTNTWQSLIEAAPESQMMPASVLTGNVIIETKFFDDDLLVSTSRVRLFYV
Target,log2 fold change [1],log2 fold change (crizotinib),log2 fold change [2],log2 fold change [3],log2 fold change (duvelisib),log2 fold change (gandotinib),log2 fold change (tozasertib),log2 fold change [4],log2 fold change (doramapimod),log2 fold change (ispinesib)
PPID (UniProt Q08752),0.055,-0.102,0.046,0.071,-0.024,-0.145,0.043,0.088,0.007,-0.08
PCTP (UniProt Q9UKL6),0.094,-0.135,0.031,0.003,-0.039,0.029,-0.042,-0.033,-0.048,0.015
PUM1 isoform 3 (UniProt Q14671),0.007,-0.02,-0.007,0.071,0.008,-0.055,0.007,0.007,-0.03,0.01
PSMC3 (UniProt P17980),0.002,0.012,-0.098,0.067,-0.048,0.027,0.024,0.011,0.017,-0.024
PEA15 isoform 2 (UniProt Q15121),0.012,0.136,0.141,-0.048,0.074,-0.073,0.103,0.048,0.003,0.034
PRKAG1 isoform 3 (UniProt P54619),-0.01,-0.114,0.006,-0.023,0.035,-0.249,-0.032,0.004,-0.003,-0.018
POP1 (UniProt Q99575),-0.034,0.02,-0.023,-0.05,-0.005,0.012,0.009,-0.041,0.016,0.039
PHKG2 (UniProt P15735),0.015,0,-0.097,0.053,-0.077,-0.017,-0.134,-0.006,0.044,0.018
PLA2G15 (UniProt Q8NCC3),0,-0.163,-0.008,0.015,-0.038,-0.036,-0.075,-0.016,0.015,-0.055
PCBP2 (UniProt F8VRH0),-0.181,-0.075,-0.22,-0.267,-0.299,0.013,-0.055,0.074,-0.225,–
PRKCE (UniProt Q02156),0.051,-0.071,0.083,-0.168,0.032,-0.092,0.071,0.055,-0.003,–
PSMD13 (UniProt Q9UNM6),0.048,0.008,-0.012,0.092,-0.028,-0.016,0.062,0.052,0.026,-0.008
PDE6D (UniProt O43924),-0.165,0.001,0.079,-0.148,0.109,-0.202,-0.076,-0.098,0.084,–
PPP2R5C isoform 5 (UniProt Q13362),-0.054,-0.071,0.023,-0.05,0.009,-0.024,-0.019,0.069,-0.043,0.007
POLR2G (UniProt P62487),0.006,0.257,0.111,0.125,0.087,0.191,-0.051,-0.026,-0.016,0.035
PSMD1 (UniProt Q99460),-0.009,-0.002,-0.075,0.047,-0.081,0,0.054,0.017,0.036,0.048
PRMT8 (UniProt Q9NR22),-0.046,-0.03,-0.043,0.024,0.012,-0.047,-0.024,0.045,-0.021,0.13
PSMA3 (UniProt P25788),0.011,0.052,-0.012,-0.117,-0.074,0.054,0.046,0.007,0.018,-0.002
PPP1CA (UniProt P62136),0.042,0.042,0.013,-0.069,0.048,0.026,0.034,-0.045,-0.003,0.083
PPT2 isoform 3 (UniProt Q9UMR5),0.074,-0.182,-0.021,-0.148,0.057,0.001,-0.04,-0.069,0.006,-0.041
PPP4R3B (UniProt Q5MIZ7),-0.003,0.124,0.064,-0.035,0.048,-0.075,0.149,0.056,0,0.056
PRG4 (UniProt Q92954),0.08,-0.19,-0.014,0.023,-0.145,0.098,0.167,0.004,-0.229,-0.114
PSMC1 (UniProt P62191),0.011,0.023,-0.072,0.073,-0.047,0.06,0.039,0.01,0.033,-0.036
PPIL2 (UniProt Q13356),0.029,0.027,0.061,-0.012,0.121,-0.081,0.039,0.131,-0.079,0.037
PLSCR1 (UniProt O15162),0.079,0.017,0.101,-0.024,0.037,-0.096,-0.075,-0.017,0.042,-0.619 (active)
PRKD2 isoform 3 (UniProt Q9BZL6),-0.275,-0.39,0.108,-0.111,0.066,0.017,0.048,-0.014,0.023,-0.129
PIP4P1 isoform 2 (UniProt Q86T03),0.021,-0.395 (active),-0.123,0.086,-0.085,0.107,0.021,-0.048,-0.025,-0.353 (active)
PDCD6IP (UniProt Q8WUM4),0.078,-0.177,0.067,0.077,0.026,-0.117,0.085,0.17,-0.042,-0.14
POTEI (UniProt P0CG38),-0.009,0.109,0.241,-0.096,0.019,-0.019,0.032,-0.021,-0.739 (active),0.131
PSMD5 (UniProt Q16401),0.008,0.006,0.046,-0.064,-0.023,-0.051,0.043,-0.013,-0.03,0.03
